CYP2C9 inhib: blocks human cytochrome P450 2C9. P11712. CYP2C9 Supersomes, luciferin-H conversion, luminescence. inhibition, % at 5 µM. actives 20% (n = 96,000);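 active means blocking of liver enzyme CYP2C9 beyond about 50% at 5 µM, limit read from the data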
Target sequence (P11712 whole entry, looked up): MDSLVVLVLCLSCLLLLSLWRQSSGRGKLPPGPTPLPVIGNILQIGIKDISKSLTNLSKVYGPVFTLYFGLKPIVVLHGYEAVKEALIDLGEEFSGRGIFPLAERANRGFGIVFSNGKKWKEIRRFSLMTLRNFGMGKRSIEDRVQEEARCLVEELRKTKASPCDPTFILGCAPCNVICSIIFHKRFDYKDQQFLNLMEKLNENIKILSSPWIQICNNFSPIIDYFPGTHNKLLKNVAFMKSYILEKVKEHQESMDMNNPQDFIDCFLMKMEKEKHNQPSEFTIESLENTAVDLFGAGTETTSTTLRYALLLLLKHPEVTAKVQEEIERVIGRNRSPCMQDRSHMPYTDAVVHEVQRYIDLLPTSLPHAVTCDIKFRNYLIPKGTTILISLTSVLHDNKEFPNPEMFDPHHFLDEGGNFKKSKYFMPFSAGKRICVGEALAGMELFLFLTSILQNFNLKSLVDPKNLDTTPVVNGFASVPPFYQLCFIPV
CYP2C19 act: increases human CYP2C19 enzyme activity; activation factor at 5 µM; 96,000 tested, under 10 active; P33261; recombinant CYP2C19, luciferin-H EGE luminescence; stronger effect = higher value; 0 = fully inhibited enzyme, 1 = untreated enzyme;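 active means activation factor of at least 2 at 5 µM in the primary screen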
sEH inh: blocks human soluble epoxide hydrolase activity | P34913 | recombinant human sEH enzymatic activity assay | inhibition, % at 2 µM | actives 0.34% (n = 91,000) | AID 707; in the data active means inhibition above about 80%
sEH act: soluble epoxide hydrolase (human) activation | AID 717 | P34913 | purified human sEH enzymatic activity, activator screen | actives 0.04% (n = 91,000) | activation, % at 2 µM; in the data active means activation above about 37%
CYP2C19 inh: blocks human cytochrome P450 2C19 | actives 21% (n = 96,000) | inhibition, % at 5 µM | AID 778 | CYP2C19 Supersomes, luciferin-H EGE luminescence, 30 min;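 active means CYP2C19 inhibition above a set limit at 5 µM in the primary screen, cut at about 50% in these data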
CYP2C9 activ: increases human cytochrome P450 2C9 activity | actives 1.4% (n = 96,000) | P11712 | activation factor at 5 µM | recombinant CYP2C9, luciferin-H conversion, luminescence; stronger effect = higher value; factor 1 = untreated enzyme, 0 = blocked;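 active means activation factor of 2 or more for CYP2C9 at a 5 µM dose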
A number is an active result; 0 = inactive; - = not tested or not shown. This is a sample that favours compounds with a hit; in the whole collection about 27% have one here.

SMILES	CYP2C9 inhib	CYP2C19 act	sEH inh	sEH act	CYP2C19 inh	CYP2C9 activ
CC(C)C(c1nnnn1Cc1ccccc1)N1CCN(Cc2ccco2)CC1 (stereo not drawn)	0	0	0	0	0	0
CCCCn1c(CN(Cc2ccccc2)Cc2ccccc2)nc2c1c(=O)n(C)c(=O)n2C	-	-	0	0	-	-
COc1ccccc1NC(=S)NCCc1ccccc1	0	0	0	0	81.5	0
CN(C)c1ccc(CNn2cnnc2SCc2ccc(F)cc2)cc1	63	0	0	0	98	0
CCN(CC)S(=O)(=O)c1cccc(C(=O)NCC2CCCO2)c1 (stereo not drawn)	0	0	0	0	0	0
Cc1c(NS(=O)(=O)N2CCCCC2)c(=O)n(-c2ccccc2)n1C	0	0	0	0	74	0
Cn1cc(S(=O)(=O)N2CCN(c3cccc(C(F)(F)F)c3)CC2)c(=O)n(C)c1=O	0	0	0	0	0	0
O=C1CC(NCc2ccccc2F)C(=O)N1c1ccccc1 (stereo not drawn)	0	0	0	0	72	0
COc1ccc(OC)c(C2SCCN2S(=O)(=O)c2cccc(C(F)(F)F)c2)c1 (stereo not drawn)	53	0	0	0	91	0
O=C(Nc1ccc2c(c1)CCC2)c1cccc(S(=O)(=O)N2CCN(c3ccccc3)CC2)c1	68	0	0	0	51	0
O=C(C/C=N/OCc1ccc(Cl)cc1Cl)c1ccccc1	0	0	0	0	0	0
Cc1nc2nc(C)c(CCC(=O)Nc3ccc4c(c3)OCO4)c(C)n2n1	0	0	0	0	0	0
CCCN(c1ccc(C(C)C)cc1)S(=O)(=O)c1c(C)noc1C	82	0	0	0	0	0
CCCNc1nc(-c2ccccc2)c(C(=O)OCC)cc1C#N	57	0	0	0	0	0
CN1c2ccccc2C(O)=C(C(=O)Nc2ccccc2)S1(=O)=O	75.9	0	0	0	0	0
COC(=O)c1ccc(NC(=O)CSc2nccn2CCc2ccccc2)cc1	50	0	0	0	76	0
O=C(CSc1nc2ccccc2[nH]1)NCc1ccco1	0	0	0	0	0	0
O=C1C2C3C=CC(C3)C2C(=O)N1c1n[nH]c(CCc2ccccc2)n1 (stereo not drawn)	0	0	0	0	0	0
COCCCn1c(-c2ccsc2)nc2c1c(=O)[nH]c(=O)n2Cc1ccccc1	0	0	0	0	0	0
CCOC(=O)N1CCN(c2nc(SC)nc3sc4c(c23)CC(C)(C)OC4)CC1	81	0	-	-	87	0
C=CCn1c(SCC(=O)Nc2nccs2)nnc1-c1ccco1	0	0	0	0	85	0
CCOc1ccc(S(=O)(=O)NCc2ccccn2)cc1	0	0	0	0	74	0
COC(CNC(=O)c1cc(C)nn1-c1ccccc1)OC	0	0	0	0	0	0
Cc1nc(-c2cccc(S(=O)(=O)N3CC(C)OC(C)C3)c2)cs1 (stereo not drawn)	0	0	0	0	77.1	0
O=C(N/N=C/c1ccco1)/C(=C/c1cccc([N+](=O)[O-])c1)NC(=O)c1ccccc1	0	0	0	0	69	0
SMILES	CYP2C9 inhib	CYP2C19 act	sEH inh	sEH act	CYP2C19 inh	CYP2C9 activ
COc1ccc(C(=O)COC(=O)CCN=C2NS(=O)(=O)c3ccccc32)cc1OC	0	0	0	0	74	0
C=CCc1ccc(OCC(O)CN2CCCCC2C)c(OC)c1 (stereo not drawn)	0	0	0	0	0	0
CCCc1cc(=O)[nH]c(SCC(=O)N(CC)Cc2ccccc2)n1	0	0	0	0	0	0
O=C(NC1CC2CCCC(C1)N2C1CC1)NC12CC3CC(CC(C3)C1)C2 (stereo not drawn)	0	0	99	0	0	0
Cc1ccccc1-c1nc2sc3c(c2c(=O)n1N)CCCC3	0	0	0	0	0	0
Cc1cc(OC(=O)c2ccccc2Br)cc(=O)n1C	0	0	0	0	0	0
COC(=O)c1ccc(CSc2n[nH]c(=S)s2)o1	57.9	0	0	0	0	0
CCOc1ccc(CCNC(=O)COC(=O)c2ccco2)cc1OCC	69	0	0	0	52	0
COC(=O)c1cn(-c2ccc(Cl)cc2)c(=O)c2ccccc12	74	0	0	0	69	0
Cc1ccc2cc3cc(C(=O)N(CC(=O)NC4CCCC4)c4cccc(C)c4C)sc3nc2c1	94	0	0	0	0	0
Cc1ccc(SCCNC(=O)C(CO)(CO)CO)cc1	0	0	0	0	0	0
C[C@@]12CC(=O)NC1N(C(=O)c1cccc(C(F)(F)F)c1)C(c1ccccc1OC(=O)c1cccc(C(F)(F)F)c1)C2 (stereo partly drawn)	94.5	0	0	0	0	0
CCCc1cc(=O)n2[nH]c(-c3ccc(OC)cc3)nc2n1	0	0	0	0	0	0
O=C(COc1cccc2ccccc12)NNC(=O)Nc1ccccc1	0	0	0	0	53.2	2
COc1cccc(Oc2cnc(N)nc2-c2ccc(OC)cc2O)c1	78.6	0	0	0	75.5	0
CC(=O)c1sc(NC(=O)C2COc3ccccc3O2)nc1C (stereo not drawn)	-	-	0	0	-	-
COc1ccc(CNc2nc3nc(-c4ccccc4)cc(=O)n3[nH]2)cc1OC	0	0	0	0	0	0
O=C1C(Cc2ccc(O)cc2)NC(=S)N1c1ccccc1 (stereo not drawn)	0	0	0	0	56.9	0
CCOC(=O)Cc1csc(NC(=O)CC(C)(C)C)n1	0	0	0	0	0	0
COc1ccc(C(=O)NC(CO)c2nnc(SCc3ccc(Cl)c(Cl)c3)n2C)cc1 (stereo not drawn)	0	0	0	0	0	0
COC(=O)c1cn(NC(=O)c2cc(OC)cc(OC)c2)c(=O)c2ccccc12	78	0	0	0	0	0
CC(=O)N1CCc2cc(S(=O)(=O)NC(C(=O)NCc3ccccc3)C(C)C)ccc21 (stereo not drawn)	0	0	0	0	0	0
Cc1c(C(=O)/C=C/c2cccs2)oc2ccc(F)cc12	0	0	0	0	0	0
O=C1CCC(C(=O)Nc2cccc3ccccc23)N1 (stereo not drawn)	0	0	0	0	0	0
Cc1onc(-c2c(Cl)cccc2Cl)c1C(=O)n1nnc2ccccc21	0	0	0	0	0	0
SMILES	CYP2C9 inhib	CYP2C19 act	sEH inh	sEH act	CYP2C19 inh	CYP2C9 activ
COc1ccc(OC)c(NC(=O)C2CCCN2C(=O)OCc2ccccc2)c1 (stereo not drawn)	62	0	-	-	97	0
COc1ccc2c(c1OC)C(=O)N1C2SC[C@H]1C(=O)NC1CC(C)(C)NC(C)(C)C1 (stereo partly drawn)	0	0	0	0	0	0
Cc1csc(SCCn2c(N3CCN(c4ccccc4)CC3)nc3c2c(=O)[nH]c(=O)n3C)n1	52	0	0	0	0	0
Cc1ccc(-c2noc(COc3ccc4c(c3)OCO4)n2)cc1	-	-	0	0	-	-
CCOC(=O)c1sc2cccc(Cl)c2c1N	-	-	0	0	-	-
COc1ccc(-c2nc3ccccc3c(=O)n2CCCn2ccnc2)cc1	0	0	-	-	0	0

Compound activity (PubChem)
